Bioassay records from PubChem BioAssay.
A350 autofl – A350 region autofluorescence; hit rate 11% among 59,000; max dye-equivalent concentration, M; AID 590; Compound autofluorescence, 340/450 nm, Alexa 350 dye-equivalents; hits give high values; in the data active = max dye-equivalent concentration above about 10 nM; inconclusive = mostly about 1.1 nM to 9.6 nM
GBA activity – human lysosomal glucosylceramidase modulation; Potency, µM; hit rate 1.1% among 48,000; P04062; purified enzyme, resorufin glucoside fluorescence (screen aimed at inhibitors), 20 min; in the data active = potency below about 15 µM; inconclusive = mostly about 16 µM to 33 µM;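 also: potency is read from the fitted curve at half-maximal effect; the screen sought inhibitors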
Target sequence (P04062 whole entry, looked up): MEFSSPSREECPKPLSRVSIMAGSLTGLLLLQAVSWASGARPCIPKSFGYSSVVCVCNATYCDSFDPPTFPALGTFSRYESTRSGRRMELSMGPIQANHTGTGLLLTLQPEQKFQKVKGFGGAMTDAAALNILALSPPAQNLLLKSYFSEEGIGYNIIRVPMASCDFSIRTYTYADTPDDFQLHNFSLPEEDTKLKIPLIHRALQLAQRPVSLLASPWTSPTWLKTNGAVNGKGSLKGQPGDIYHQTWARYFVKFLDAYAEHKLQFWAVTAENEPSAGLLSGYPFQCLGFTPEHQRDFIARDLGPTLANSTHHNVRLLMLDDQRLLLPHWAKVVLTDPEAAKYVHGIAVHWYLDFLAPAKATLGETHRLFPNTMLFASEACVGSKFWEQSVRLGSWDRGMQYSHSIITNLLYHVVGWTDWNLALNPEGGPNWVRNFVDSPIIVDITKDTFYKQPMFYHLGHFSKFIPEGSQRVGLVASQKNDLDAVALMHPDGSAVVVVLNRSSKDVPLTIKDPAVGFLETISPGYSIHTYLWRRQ
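Compounds titrated against 0.2 nM normal enzyme, 30 uM resorufin beta-D-glucopyranoside substrate, citrate/phosphate buffer with taurocholate and tween-20, pH 5.9. Reaction ran 20 min at room temperature; fluorescence (Ex 548/Em 600) gave AC50.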
4MU fluor – 4-MU region autofluorescence | max dye-equivalent concentration, M | hit rate 11% among 59,000 | compound autofluorescence, 340/450 nm, 4-MU equivalents; hits give high values | AID 589; in the data active = max dye-equivalent concentration above about 10 nM; inconclusive = mostly about 1.1 nM to 9.6 nM
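Compounds in 100 mM Tris, pH 8.0, incubated 15 min at room temperature, then fluorescence read at 340 nm excitation/450 nm emission. Signal converted to 4-MU dye-equivalent concentration using an on-plate six-point 4-MU standard curve.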
AID923 – qHTS Assay for Allosteric/Competitive Inhibitors of Caspase-1: Spectroscopic Profiling in AFC Spectral Region; AID 923, 2007; hit rate 1.1% among 75,000; compound fluorescence, AFC spectral region (405/520 nm); Potency, µM (doses to about 57.5 µM), without a hit: top-dose fluorescence increase, usual class: activators; also: potency is read from the fitted curve at half-maximal effect; 0% is about no effect
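Baseline compound fluorescence (AFC region, 405 nm ex/520 nm em) taken from the intercept of kinetic reads with 50 nM caspase-1 and 5 uM Ac-WEHD-AFC; normalized to an on-plate AFC standard curve; compounds titrated up to 57 uM.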
HSD17B inhib – inhibitors of human HSD17B10 dehydrogenase | Q99714 | recombinant HSD17B10, NADH fluorescence kinetic | Potency, µM (titrated, usually from 57.1 µM), inactives show at the top dose activity change, negative = inhibition, most hits filed as inhibitors | hit rate 7.6% among 75,000 | AID 893;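 also: the protocol describes HADH2 (HSD17B10) and not the HSD17B4 of the title; potency is read from the fitted curve at half-maximal effect; % is scaled to controls: 0 for no effect and ±100 for the full control effect; nearly all actives have a fitted effect of over 70% in size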
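His-tagged E. coli-expressed HADH2 at 20 nM in 100 mM Tris-HCl pH 9.0 with 0.01 % Tween-20, preincubated 15 min with compound at room temperature. Reaction with 1 mM NAD+ and 90 uM beta-hydroxybutyryl coenzyme A; NADH fluorescence (360/450 nm) read kinetically over 4 min, last minus first point.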
HADH2 inh – blocks human hydroxyacyl-CoA dehydrogenase type II; recombinant HADH2, NADH fluorescence, beta-hydroxybutyryl-CoA; Q99714; Potency, µM (highest dose often 57.1 µM), inactives show top-dose activity change, negative = inhibition, hits mostly inhibitors; hit rate 3.4% among 73,000; also: potency is read from the fitted curve at half-maximal effect; % is scaled to controls: 0 for no effect and ±100 for the full control effect; nearly all actives have a fitted effect of over 60% in size
Target sequence (Q99714 whole entry, looked up, one chain of several): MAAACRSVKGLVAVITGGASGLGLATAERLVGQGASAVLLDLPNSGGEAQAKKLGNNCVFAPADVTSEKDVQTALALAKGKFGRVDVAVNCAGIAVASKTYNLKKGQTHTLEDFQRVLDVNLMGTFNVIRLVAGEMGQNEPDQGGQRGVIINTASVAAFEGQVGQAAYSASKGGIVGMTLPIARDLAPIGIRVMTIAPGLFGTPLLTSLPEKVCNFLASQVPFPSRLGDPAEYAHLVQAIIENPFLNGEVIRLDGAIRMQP
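Read-out: 360 nm excitation, 450 nm emission, kinetic over 4 min. Conditions: His-tagged human HADH2 20 nM, pH 9.0 Tris with Tween-20, 1 mM NAD+, 90 uM beta-hydroxybutyryl-CoA.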
Starred values were filed as active, the others as inactive; i = inactive; u = inconclusive; x = no result shown; ! = not confirmed by another sample; [ ] = remark or other dose. Hits are enriched below; roughly 13% of the tested compounds scored in any of these assays. Unless noted, calls follow the shape of the dose curve; as a rule, active = well fitted curve in the direction sought with a large enough effect; inconclusive = small, poorly fitted or top-dose-only effect, or another doubt; inactive = no such curve, though single readings can be large; an effect the other way counts as inactive or inconclusive.

SMILES | A350 autofl | GBA activity | 4MU fluor | AID923 | HSD17B inhib | HADH2 inh
CC(=O)Nc1cc2ccccc2oc1=O | i | x | i | 2.1%[25.7 µM] | 12.6µM* | -25.6%[25.6 µM]
Cc1cc(=O)c2c(O)c(O)ccc2o1 | 2.47e-08M* | >76.9 | 2.5e-08M* | 2.4% | 15.8µM* | u
O=C(O)CCC(O)=C1S(=O)(=O)OCCOS1(=O)=O | i | x | i | 0.8%[11.5 µM] | 2.8%[11.4 µM] | 15.4%[11.4 µM]
O=S(=O)(O)c1cc(O)c2c(O)c(N=Nc3cccc4ccccc34)c(S(=O)(=O)O)cc2c1 | 1.47e-08M* | x | 1.33e-08M* | -1.3%[11.5 µM] | -8.3%[11.4 µM] | -1.5%[11.4 µM]
Cc1cccc(N2CCN(C(=O)C3CCN(S(=O)(=O)c4cccc5nsnc45)CC3)CC2C)c1 (stereo not drawn) | 2.46e-08M* | >76.9 | 2.6e-08M* | 0.5% | -12.5% | -4.6%
COC(=O)CSc1nc2cc(C)ccc2cc1C#N | 1.09e-08M* | >76.9 | u | -0.7% | u | -3.2%
CC1=N[C@@](C)(COC(=O)[C@]2(C)N[C@](C)(CO)CO2)COC1=O | i | x | i | 1.8%[11.5 µM] | 8.9%[11.4 µM] | -1.7%[11.4 µM]
COc1ccc(-c2nn(C)c(=O)c3ccccc23)cc1CNC(=O)c1ccco1 | i | >76.9 | i | -0.3% | 31.6µM* | -22.2%
CSc1nnc(-c2ccc(O)cc2)n1C | i | x | i | 0.9% | 9.0% | -12.1%
CC1Cc2ccccc2N1C(=O)C1CCCN(S(=O)(=O)c2cccc3nsnc23)C1 (stereo not drawn) | 7.12e-08M* | >76.9 | 2.4e-07M* | 1.2% | -19.5% | u
CN(C)c1ncc(C(=O)O)cn1 | 1.26e-08M* | >76.9 | u | 1.7% | u | -5.4%
O=C(c1cc2ccccc2oc1=O)N1CCCC1 | u | >76.9 | i | -1.4% | -4.7% | -1.5%
COc1ccc(-c2nnc3sc(COc4ccccc4)nn23)cc1 | i | x | i | x | x | x
NC(=O)c1ncn([C@@H]2O[C@@H](CO)[C@@H](O)[C@H]2O)c1O | u | x | u | -0.6% | -11.7% | 15.1%
OCCSc1ncnc2c1oc1ccccc12 | i | i | i | 0.9% | 3.8% | -13.2%
Cc1cccc(CSc2nncc(=O)[nH]2)c1 | i | >76.9 | i | -0.7% | 0.2% | 1.0%
CCOC(=O)CC(=O)CSc1nc2ccc(C)cc2cc1C#N | u | 12.7* | i | 11.2% | u | u
N#Cc1c(N)nc(SCC(=O)NCCc2ccccc2)c(C#N)c1-c1cccs1 | 4.97e-07M* | x | 4.61e-07M* | x | x | x
CCc1ccc(OCC(=O)Nc2ccc(-c3nc4ccccc4o3)c(O)c2)cc1 | x | x | x | 3.6% | 25.1µM* | u
Cc1cc(N2CCCC2)nc(-c2ccccc2O)n1 | 7.64e-08M* | x | 6.7e-08M* | 0.0% | 31.6µM* | 31.6µM*
CCCCNC(=O)[C@@H]1Cc2ccccc2N1C(=O)[C@H](N)CC | x | x | x | -2.6% | -17.7% | 2.2%
COc1ccccc1NC(=O)C1CCCN(S(=O)(=O)c2cccc3nsnc23)C1 (stereo not drawn) | i | >76.9 | i | 2.3% | -7.1% | 5.6%
O=S(=O)(c1ccc(Br)s1)N1CCN(c2ccccn2)CC1 | i | >76.9 | i | -1.6% | -7.9% | -4.2%
Nc1c(S(=O)(=O)O)cc(S(=O)(=O)O)c2ccc(N=Nc3ccccc3)c(O)c12 | 1.28e-08M* | x | 1.12e-08M* | -1.1%[11.5 µM] | -11.5%[11.4 µM] | -4.1%[11.4 µM]
CC(C)OC(=O)CSc1nc(N)c(C#N)c(-c2cccs2)c1C#N | x | x | x | 0.0% | u | u
SMILES | A350 autofl | GBA activity | 4MU fluor | AID923 | HSD17B inhib | HADH2 inh
O=C(O)[C@H](/C=C\c1ccccc1)c1ccccc1 | i | x | i | -4.1%[11.5 µM] | -2.6%[11.4 µM] | -5.3%[11.4 µM]
CCOC(=O)CSc1nc(C)c(C(C)=O)cc1C#N | i | x | i | x | x | x
NS(=O)(=O)c1ccc(N=Nc2cc3ccccc3c(C(=O)O)c2O)cc1 | i | x | i | -1.3%[11.5 µM] | -25.0%[11.4 µM] | 7.8%[11.4 µM]
Cc1cc(C)cc(OCC(=O)Nc2cccc(-c3nnc(-c4ccco4)o3)c2)c1 | i | >76.9 | i | 0.8% | u | 1.0%
COc1cc2nc3c(c([Si](C)(C)C(C)(C)C)c2cc1OC)Cn1c-3cccc1=O | x | x | x | -0.9% | 2µM* | 260.0%
COc1ccc2[nH]cc(CCNc3nc(-c4c(C)noc4C)nc4ccccc34)c2c1 | i | x | i | 4.4% | -5.3% | -4.3%
N=C1C=CC(=C(c2ccc(N)cc2)c2ccc(N)cc2)C=C1 | i | x | i | 3.3%[11.5 µM] | 25.1µM*! | u
CN(C)C(=O)N1CCC(C(=O)NCc2ccccc2Cl)CC1 | 1.34e-08M* | >76.9 | 1.15e-08M* | 0.1% | 9.8% | 2.8%
CSCCC(NC(=O)C1CCC(C)CC1)C(=O)NCCN1CCOCC1 (stereo not drawn) | 2.27e-08M* | >76.9 | 2.06e-08M* | -0.9% | 22.9% | -0.7%
CCc1cccc(C)c1NC(=O)CSc1nnc(-c2cc3cc(Br)ccc3o2)n1CC | i | >76.9 | i | -0.5% | 31.6µM* | u
CC1(C)Cc2nc3oc4c(NCc5ccccc5)ncnc4c3cc2CO1 | i | >15.4 | i | -1.0% | 25.1µM* | u
O=C(NCCCn1ccnc1)c1cccnc1 | i | x | i | x | x | x
COC(=O)C1=C(C)N(Cc2ccccc2)[C@]23O[C@](C(=O)OC)(C(=O)N2C1c1ccccc1)C1C(=O)N(C)C(=O)C13 (stereo partly drawn) | x | x | x | 1.7%[11.5 µM] | 5.3%[11.4 µM] | -3.3%[11.4 µM]
CCOc1ccc(C2CC(c3ccc(Br)cc3)Nc3nc(N)nn32)cc1 (stereo not drawn) | 1.68e-08M* | u | 1.97e-08M* | -0.2% | u | 6.8%
Cn1c(=O)cc(NCCc2ccccc2)[nH]c1=O | x | x | x | 2.3% | 3.7% | 6.0%
Oc1ccc(-c2nc3ccccn3c2NCc2ccc3c(c2)OCO3)cc1 | 2.71e-08M* | 0.886* | 3.23e-08M* | 6.6% | 31.6µM* | -0.8%
Cn1cccc1C(=O)N1CCC[C@@]2(CCN(Cc3cc(C(F)(F)F)cc(C(F)(F)F)c3)C2)C1 | i | x | i | -0.9% | -4.2% | -3.1%
COc1cc2c(cc1OC)-c1nnc(-c3cccs3)n1C(C)(C)C2 | x | x | x | -1.9% | 31.6µM* | 37.0%
N/C(=N\c1nc2ccccc2o1)NC(=O)c1ccccc1NC(=O)c1ccccc1 | 1.86e-08M* | x | 1.56e-08M* | x | x | x
CSCCC(NC(=O)C1CCC(C)CC1)C(=O)O (stereo not drawn) | i | >76.9 | i | 1.2% | -2.0% | 0.4%
CCOC(=O)CNc1c(-c2ccc(O)cc2)nc2ccc(Cl)cn12 | 2.85e-08M* | 4.11* | 2.6e-08M* | 8.2% | -12.7% | 5.3%
CSc1nnc(-c2cc3ccccc3cc2O)n1C | 2.58e-07M* | >76.9 | 3.27e-07M* | 2.4% | 25.1µM* | 31.6µM*
Cc1ccc2cc(C)c(SCC#N)nc2c1 | 1.3e-08M* | >76.9 | 1.28e-08M* | 0.6% | -0.5% | -8.3%
CCOC(=O)N/N=C1/C[C@@H](O)[C@@H](O)[C@@H]2[C@@H]3C(=O)N([C@@H](C)c4ccccc4)C(=O)[C@H]3CC[C@H]12 | x | x | x | 1.7%[11.5 µM] | 0.5%[11.4 µM] | 7.9%[11.4 µM]
C=CCn1c(NCc2ccc3c(c2)OCO3)nc2ccccc21 | i | >76.9 | i | 0.7% | 3.6% | -3.0%
CC1(C)CC(=O)C2=C(C1)OC(N)=C(C#N)[C@@]21C(=O)N(CC(N)=O)c2ccccc21 | 9.62e-08M* | x | 9.18e-08M* | x | x | x
O=C(c1cnccn1)N1CCC2(CC1)CN(Cc1nccs1)C2 | i | x | i | 3.3% | 2.8% | -5.0%
